Assay results taken from PubChem BioAssay.

Assay: P. aeruginosa biofilm formation inhibitors, primary screen, PAO1 strain, BacTiter-Glo luminescence, LB-PBS (AID 1144)
Conditions: 12 h, higher = more signal

z-score, inactive:
O=C1C2C=CC(C(O)C(c3ccccc3)c3ccccc3)N(Nc3ccccc3F)C2C(=O)N1c1ccccc1 (stereo not given) 0.712
CC1C2C(CCCO)=CC(C3C(=O)N(C(N)=O)C(=O)C23)N1Cc1cccc(OC(F)(F)F)c1 (stereo not given) 0.206
CN(C)CCCC[C@@H]1NC(=O)[C@H]2C[C@@H](C(=O)NCCCCCCNC(=O)CS)[C@@H](c3cccc(OCCO)c3)N2C1=O -0.444
CCCC1(C(=O)OC)C=C2C(=C(C(C)C)C(=O)C2C)CN1 (stereo not given) 0.2
CCCCCCc1nc(Cc2cc(OC)c(OC)c(OC)c2)c(C)c2c1[Si](C(C)C)(C(C)C)OC2 -1.44
COc1c(C)cc(-c2nc(-c3ccccc3)c3c(c2C)CO[Si]3(C(C)C)C(C)C)cc1C 0.306
[N-]=[N+]=Nc1ccccc1C[C@]1(C(=O)N2CCCCC2)N=C(c2ccc(OCCCO)cc2)O[C@H]1c1ccccc1 0.0619

Assay: CREB reporter modulators without forskolin, primary screen, cell-based, PC12, CRE-LacZ reporter, unstimulated (AID 1145)
Conditions: no forskolin, luminescence, 4.5 h, higher = more signal, called active from +8 up or from −8 down

z-score, inactive:
COc1cc(Cc2cc3c(c(CCc4ccccc4)n2)[Si](C(C)C)(C(C)C)O[C@H]3c2ccccc2)cc(OC)c1OC 0.875
C[C@]12C(=O)N(CCO)[C@@H]3C(=O)N(c4ccc(Cl)cc4)CC=CC31O[C@@H]1/C=C\CCCOC(=O)C12 (stereo not given in full) 0.467
COc1cc2c(cc1O)C(C)N(Cc1sc3ccccc3c1Cl)CC2 (stereo not given) -0.258
CN1C(=O)C2C=CC(C(O)c3ccc([N+](=O)[O-])cc3)N(Nc3ccccc3)C2C1=O (stereo not given) 0.0535
COC(=O)[C@@]1(Cc2ccc(F)cc2)[C@H]2c3cc(C(=O)N(C)C)n(CCF)c3C[C@H]2CN1C(=O)c1ccccc1 -0.375
O=C/C=C/c1ccc(-c2ccccc2)cc1 2.11
C=C(C(=O)CC[C@@H](OC(=O)c1ccccc1-c1ccccc1C(=O)O)c1ccc(OCCO)cc1)C(C)C 3.88
COc1ccc(C#Cc2ccc3c(c2)[C@]2(C(=O)N3)[C@H](c3ccccc3OCCO)N3[C@H](c4ccccc4)[C@H](c4ccccc4)OC(=O)[C@H]3[C@@H]2C(=O)NC[C@H](O)c2ccccc2)cc1 0.0921
O=C1NC(=O)C2C1C=CC(C(O)c1ccc(F)cc1)N2Nc1ccc(Cl)cc1Cl (stereo not given) 0.0535
C[C@@]1([C@@H](NS(=O)(=O)c2cccc3cccnc23)c2ccc(-c3ccccc3)cc2)C[C@H]1C1CCCCC1 0.583
O=C1N(Cc2ccccc2)c2ccccc2C[C@@]12N=C(c1ccc(OCCCO)cc1)O[C@H]2c1ccccc1 1.87
COc1ccc(NN2C(C(O)c3ccccc3)C=CC3C(=O)N(C4CCCCC4)C(=O)C32)cc1 (stereo not given) 0.127
C[C@]1(C(=O)NC2CC2)c2ccccc2C(=O)N(Cc2cc(F)cc(C(F)(F)F)c2)[C@H]1c1ccc(CO)cc1 0.764
O=C(CS)NCCCCCCNC(=O)[C@H]1C[C@H]2C(=O)NCC(=O)N2[C@H]1c1cccc(OCCO)c1 0.0084
COC(=O)[C@@]1(Cc2ccc(OC)cc2)[C@H]2c3cc(C(=O)N(C)C)n(Cc4c(CO)[nH]cc(C)c4=O)c3C[C@H]2CN1C(=O)c1ccccc1 1.15
COCCCNC(=O)[C@@]1(Cc2ccccc2I)c2ccccc2C(=O)N(C2CCCCC2)[C@H]1c1ccc(CO)cc1 0.468
COC(=O)[C@@]1(Cc2ccc(OC)cc2)[C@@H]2[C@@H](CC(=O)[C@H]2CC(=O)C(=O)N(C)C)CN1C(=O)c1ccccc1 0.39
C=C(C(=O)CC[C@@H](OC(=O)c1ccccc1-c1ccccc1C(=O)O)c1cccc(OCCO)c1)C(C)C 2.16
CC(C)C[C@@H]1NC(=O)[C@H]2C[C@@H](C(=O)O)[C@@H](c3cccc(OCCO)c3)N2C1=O 0.561
Cc1ccc(S[C@]2(C(=O)NCc3ccccc3)CC(=O)N(Cc3ccccc3C(F)(F)F)[C@@H]2c2ccc(CO)cc2I)cc1 1.06
CC(C)N1CC=CC23O[C@@H]4/C=C\CCCOC(=O)C4[C@H]2C(=O)N(C(C)CO)[C@@H]3C1=O (stereo not given in full) -1.58
COC(=O)Cn1c(C(=O)N(C)C)cc2c1C[C@H]1CN(C(=O)c3ccccc3)[C@@](Cc3ccccc3)(C(=O)OC)[C@@H]21 -0.189
COc1c(C)cc(-c2cc3c(c(CCc4ccccc4)n2)[Si](C(C)C)(C(C)C)O[C@H]3c2ccccc2)cc1C -0.272
